From ChEMBL document CHEMBL4513137, “CO-ADD screening of University of Manchester (UK) compounds”
In all, about 23,000 compounds went through this assay and about 30 (0.1%) showed an effect of 50% or more. Many of the other results were omitted from the sample, so strong results are more common in it than they were. Measured potencies and affinities stand elsewhere.

What follows are compounds tested on Pseudomonas aeruginosa. Details: Concentration 32 ug.mL-1; ASSAY_TEST Inhibition of Bacterial Growth; detection method Absorption (OD600); MEDIA CAMHB; plate type 384well; NBS; CORNING #3640; time 18 hr.
In the case of Cc1ccccc1Nc1ccccc1-c1ccc([N+](=O)[O-])cc1, the Inhibition is reported as -5.81%.
Work on COc1ccc(Nc2ccccc2-c2ccc([N+](=O)[O-])cc2)cc1 yielded an Inhibition of 65.22%.
COc1cccc(Nc2ccccc2)c1-c1c(Cl)cc(Br)cc1Cl showed an Inhibition of 61.56%.
CC(=O)c1ccc(-c2ccccc2Nc2ccccc2)cc1 showed an Inhibition of 28.85%.
c1ccc(Nc2ccccc2-c2ncccn2)cc1 gave an Inhibition of 60.14%.
With COc1cc([N+](=O)[O-])ccc1-c1c(Nc2ccccc2)cccc1OC the Inhibition was 30.66%.
O=[N+]([O-])c1ccc(-c2c(Nc3ccccc3)cccc2-c2ccccc2)cc1 was tested, and the Inhibition was 19.1%.
For O=[N+]([O-])c1ccc(-c2ccccc2Nc2ccccc2)cc1, the Inhibition was -5.45%.
Work on O=[N+]([O-])c1ccc(-c2ccccc2Nc2ccccc2)cc1F yielded an Inhibition of 55.36%.
O=[N+]([O-])c1ccc(-c2ccccc2Nc2ccccc2)cc1C(F)(F)F gave an Inhibition of 49.55%.
Clc1cc(Br)cc(Cl)c1-c1ccccc1Nc1ccccc1 gave an Inhibition of 32.77%.
